This is part of a sample that, as a whole, favours compounds with a hit. Of some 83,000 tested, about 20% had one in any assay.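 Cell lines were cultured in 96-well plates, exposed to a single compound concentration, and assessed for percent growth 48 hours later.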 Values without a mark were called inactive. Activity calls are given as the source filed them. How the source made its calls: active means growth percent below 10; inactive means the rest.

Assay in all cases: NCI-60 one-dose screen, 48 h (100 = growth as untreated, 0 = no growth, -100 = all killed)
In one test the test system is HCT-15 colon. Conditions: 10 µM unless noted.
The test system of a further test is HT29 colon. Particulars: 10 µM unless noted.
A further test concerns SNB-75 CNS. Particulars: 10 µM unless noted.
The next test relates to SNB-19 CNS. Conditions: 10 µM unless noted.
The test system of the next test is U251 CNS. Particulars: 10 µM unless noted.
The subject of another test is PC-3 prostate. Particulars: 10 µM unless noted.
In the next test the test system is SK-MEL-5 melanoma. Conditions: 10 µM unless noted.
A further test has as its system UACC-62 melanoma. Particulars: 10 µM unless noted.
In the next test the test system is LOX IMVI melanoma. Particulars: 10 µM.
A further test concerns SK-MEL-28 melanoma. Conditions: 10 µM unless noted.

Take `CCc1cccc(CC)c1N1C(=O)C=CC1=O`: the growth is 104% in the test on HCT-15 colon; 113% with HT29 colon; 93.8% in the test on SNB-75 CNS; 105% with SNB-19 CNS; 100% with U251 CNS; 110% with PC-3 prostate. The growth in the test on SK-MEL-5 melanoma is 98.1%; with UACC-62 melanoma it was 112%; in the test with LOX IMVI melanoma, 106%; with SK-MEL-28 melanoma, 119%.

With `N=C1C=C(N)C(=O)c2ccccc21`, the growth is -74.6% (active) in the test on HCT-15 colon; -38.8% (active) in the test with HT29 colon; -99.1% (active) with SNB-75 CNS; -98.7% (active) in the test with SNB-19 CNS; -72.1% (active) with U251 CNS; -7.01% (active) in the test on PC-3 prostate. The growth was -96% (active) with SK-MEL-5 melanoma, -95.8% (active) in the test with UACC-62 melanoma, -100% (active) with LOX IMVI melanoma and -96.5% (active) with SK-MEL-28 melanoma.

For `CCOC(=O)/C(=C\c1ccc2ccccc2c1)P(=O)(OCC)OCC`, the growth is 2.93% (active) in the test with HCT-15 colon; 3.89% (active) in the test with HT29 colon; 35.2% with SNB-75 CNS; 41.8% in the test on SNB-19 CNS; 38.2% with U251 CNS; 58.5% with PC-3 prostate. Also, the growth is 44.4% in the test on SK-MEL-5 melanoma, 9.26% (active) in the test on UACC-62 melanoma, -55.6% (active) in the test on LOX IMVI melanoma and 18.7% with SK-MEL-28 melanoma.

For the compound `CC(C)(C)c1ccc(O)c(Br)c1`, the growth in the test on HCT-15 colon is 104%; in the test with HT29 colon, 103%; in the test on SNB-75 CNS, 77%; with SNB-19 CNS, 95.9%; with U251 CNS, 106%; in the test with PC-3 prostate it was 101%. The growth in the test on SK-MEL-5 melanoma was 96.4%; in the test with UACC-62 melanoma, 98.2%; with LOX IMVI melanoma, 98.3%; in the test on SK-MEL-28 melanoma, 102%.

For the compound `Cc1cc(C(N)=O)cc(C)c1C(=O)OCCCl`, the growth in the test on HCT-15 colon was 111%; in the test on HT29 colon, 106%; in the test on SNB-75 CNS, 100%; in the test on SNB-19 CNS, 109%; in the test on U251 CNS, 96.9%; in the test on PC-3 prostate it was 96.8%. Also, the growth in the test with SK-MEL-5 melanoma was 101%; with UACC-62 melanoma, 102%; with LOX IMVI melanoma it was 97.5%; in the test on SK-MEL-28 melanoma, 110%.

As to `NNc1ccc(Cl)cc1Cl`, the growth with HCT-15 colon is 79.8%; with HT29 colon, 94.2%; with SNB-75 CNS, 80.7%; in the test with SNB-19 CNS, 92.5%; in the test with U251 CNS, 76.4%; with PC-3 prostate, 60.4%. The growth was 86.1% with SK-MEL-5 melanoma, 37.2% with UACC-62 melanoma, 67.5% in the test with LOX IMVI melanoma and 120% in the test with SK-MEL-28 melanoma.

For the compound `Oc1c(C(Nc2ccccc2)c2ccccc2)ccc2cccnc12` (stereo not given), the growth was 29.4% with HCT-15 colon; 44.5% in the test with HT29 colon; 70.8% in the test with SNB-75 CNS; 46.8% in the test on SNB-19 CNS; 25.7% with U251 CNS; 28.9% with PC-3 prostate. The growth in the test with SK-MEL-5 melanoma is 19.7%; in the test with UACC-62 melanoma it was 31.4%; in the test on LOX IMVI melanoma it was 31.6%; with SK-MEL-28 melanoma, 53.3%.

Take `CCCCCCCCCCCCCCCCSC(=NCC)NCC`: the growth is -36% (active) with HCT-15 colon; -61.4% (active) with HT29 colon; 53.3% in the test on SNB-75 CNS; 55.3% in the test on SNB-19 CNS; 4.98% (active) with U251 CNS; -42% (active) with PC-3 prostate. Besides, the growth in the test with SK-MEL-5 melanoma was -38% (active); in the test with UACC-62 melanoma, -8.15% (active); in the test on LOX IMVI melanoma it was -91.1% (active); with SK-MEL-28 melanoma it was 43%.

On to `O=[N+]([O-])c1ccc(C2N(Cc3ccc(Cl)cc3)CCN2Cc2ccc(Cl)cc2)cc1`, for which the growth in the test on HCT-15 colon was 84.9%; with HT29 colon, 73.3%; with SNB-75 CNS, 74.1%; in the test with SNB-19 CNS it was 96.7%; in the test with U251 CNS, 87.6%; in the test on PC-3 prostate it was 82.3%. For the same compound, the growth in the test with SK-MEL-5 melanoma was 88.8%; in the test on UACC-62 melanoma, 102%; with LOX IMVI melanoma, 96.9%; in the test with SK-MEL-28 melanoma, 96.3%.

For `O=C1C=CC(=O)N1c1cc(Cl)c(Cl)cc1Cl`, the growth in the test on HCT-15 colon was 113%; in the test with HT29 colon, 101%; with SNB-75 CNS, 82.1%; in the test on SNB-19 CNS, 108%; with U251 CNS, 101%; in the test with PC-3 prostate, 100%. Further, the growth with SK-MEL-5 melanoma was 111%; in the test on UACC-62 melanoma, 105%; in the test on LOX IMVI melanoma, 97.9%; in the test with SK-MEL-28 melanoma it was 107%.

Turning to `OC(c1cc(-c2ccc(Cl)cc2)nc2c(Cl)cccc12)C1CCCCN1` (stereo not given), the growth is -58.1% (active) with HCT-15 colon; -86.3% (active) with HT29 colon; -81.2% (active) in the test with SNB-75 CNS; -69.9% (active) in the test with SNB-19 CNS; -89% (active) in the test on U251 CNS; -94.4% (active) in the test with PC-3 prostate. Besides, the growth in the test with SK-MEL-5 melanoma is -0.885% (active); in the test on UACC-62 melanoma, -75.9% (active); in the test on LOX IMVI melanoma, -76.6% (active); in the test with SK-MEL-28 melanoma, -94.6% (active).

For the compound `CCN(CC)CCNc1ccc([N+](=O)[O-])c2sc3ccccc3c(=O)c12`, the growth is 23% in the test with HCT-15 colon; 9.13% (active) with HT29 colon; 34.8% with SNB-75 CNS; 34.8% in the test on SNB-19 CNS; 22.8% in the test on U251 CNS; 27.3% in the test with PC-3 prostate. Besides, the growth in the test with SK-MEL-5 melanoma was 21.1%; in the test with UACC-62 melanoma, 35.7%; in the test with LOX IMVI melanoma it was 19.4%; in the test on SK-MEL-28 melanoma, 35.4%.

Take `Cc1cc(I)nc2ccccc12`: the growth is 105% with HCT-15 colon; 109% in the test with HT29 colon; 99.7% in the test on SNB-75 CNS; 107% with SNB-19 CNS; 110% with U251 CNS; 96.8% with PC-3 prostate. The growth in the test with SK-MEL-5 melanoma is 104%; with UACC-62 melanoma, 117%; with LOX IMVI melanoma it was 100%; in the test with SK-MEL-28 melanoma, 112%.

On to `O=C(CBr)c1ccc(OC(=O)c2ccccc2)cc1`, for which the growth was 101% in the test with HCT-15 colon; 115% in the test with HT29 colon; 96.5% with SNB-75 CNS; 112% in the test with SNB-19 CNS; 95.5% in the test on U251 CNS; 101% in the test on PC-3 prostate. Also, the growth in the test on SK-MEL-5 melanoma is 107%; in the test with UACC-62 melanoma it was 107%; in the test with LOX IMVI melanoma it was 73.3%; in the test on SK-MEL-28 melanoma, 112%.
